Compound activity: PubChem BioAssay, National Center for Advancing Translational Sciences (NCATS)
HP1b binding inh: HP1-beta chromodomain-methylated histone interaction inhibition. AlphaScreen HP1-beta / biotin-H3K9me3 peptide binding. P83916. Potency, µM (highest dose often 114 µM), inactives show at the highest dose activity change, negative = inhibition, actives largely listed as inhibitors. 390,000 tested, 0.56% active. AID 540317; further: potency means the concentration at half of the fitted maximal effect; nearly all actives have a fitted effect of over 70% in size
Target sequence (P83916 whole entry, looked up): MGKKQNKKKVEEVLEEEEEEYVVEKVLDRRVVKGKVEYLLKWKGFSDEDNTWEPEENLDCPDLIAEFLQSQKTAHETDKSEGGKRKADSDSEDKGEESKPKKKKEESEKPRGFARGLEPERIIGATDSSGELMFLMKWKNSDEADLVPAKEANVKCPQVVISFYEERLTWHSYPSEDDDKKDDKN
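Compound inhibition of the preformed complex between 50 nM HP1-beta and 50 nM biotinylated H3K9me3 peptide was read by AlphaScreen. Buffer was PBS pH 7.4 with 0.01% Tween-20. Incubations ran 30 min at room temperature, with 10 ug/mL donor/acceptor beads.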
BAZ2B inh: inhibitors of human BAZ2B bromodomain; 360,000 tested, 4.4% active; AlphaScreen BAZ2B-H3K14Ac peptide displacement; Potency, µM (highest dose often 114 µM), for the others: at the highest dose activity change, negative = inhibition, usual class: inhibitors; Q9UIF8; AID 504333; further: potency means the concentration at half of the fitted maximal effect; on the % scale 0 is the no-effect control and ±100 the full control effect; nearly all actives have a fitted effect of over 60% in size
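Protein-peptide AlphaScreen: BAZ2B 50 nM, b-H3K14Ac 50 nM, 1x PBS pH 7.4 + 0.01% Tween-20. Preincubation 30 min RT; cpd 30 min RT (top 110 uM); beads 20 min RT, light-protected.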
L3MBTL1 block: L3MBTL1 (human) inhibition; Q9Y468; AlphaScreen L3MBTL1–H3K9me1 peptide binding; Potency, µM (highest dose often 57.1 µM), for inactives: top-dose activity, negative = inhibition, actives largely listed as inhibitors; 230,000 tested, 0.66% active; AID 485360; further: potency means the concentration at half of the fitted maximal effect; on the % scale 0 is the no-effect control and ±100 the full control effect; nearly all actives have a fitted effect of over 60% in size
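AlphaScreen assay: L3MBTL1 (50 nM final) was preincubated 30 min at room temperature with biotinylated H3(1-15)K9me1 peptide (75 nM final), then 30 min with library compounds; streptavidin donor and nickel chelate acceptor beads (10 ug/mL final) added, 30 min dark.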
PI5P4Ka inh: inhibitors of human PI5P4K alpha; P48426; max response, %; 330,000 tested, 1.2% active; PI5P4Kalpha enzyme, ADP-Glo luminescence, 60 min; stronger effect = lower value; active means max response of -50% or lower; inconclusive means between -30% and -50%; inactive means -30% or higher; further: value at the top dose of about 77 µM; on the % scale 0 is the no-effect control and ±100 the full control effect
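ADP-Glo luminescence end-point read after a 60 min room-temperature kinase reaction of PI5P4Kalpha plus substrate, initiated with ATP at 5 microM final. Buffer: 0.038 M HEPES pH 7.4, EGTA, 0.1% CHAPS, 5% DMSO.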
G9a inh: G9a (human) methyltransferase inhibition | Q96KQ7 | G9a H3K9 monomethylation, AlphaScreen, 2 h | Potency, µM (series often up to 102 µM), inactives show top-dose activity, negative = inhibition, actives largely listed as inhibitors | 350,000 tested, 8.8% active | AID 504332; further: potency means the concentration at half of the fitted maximal effect; on the % scale 0 is the no-effect control and ±100 the full control effect; nearly all actives have a fitted effect of over 75% in size
Target sequence (Q96KQ7 913-1193 limits assumed): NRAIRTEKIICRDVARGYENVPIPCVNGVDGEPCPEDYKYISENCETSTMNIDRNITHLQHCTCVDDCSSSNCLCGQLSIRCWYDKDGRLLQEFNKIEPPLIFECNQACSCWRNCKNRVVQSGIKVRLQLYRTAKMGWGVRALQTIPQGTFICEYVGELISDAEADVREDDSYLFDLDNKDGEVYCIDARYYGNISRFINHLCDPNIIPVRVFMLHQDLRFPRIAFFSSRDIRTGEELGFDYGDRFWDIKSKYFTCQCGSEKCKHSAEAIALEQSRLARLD
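Enzyme 20 nM + cpd, 15 min RT; add b-H3K9 pep 500 nM / SAM 20 uM; 2 h RT; anti-H3K9me1 Ab 0.5 ug/mL + SA donor / anti-rabbit acceptor beads 20 ug/mL each, 10 min; AlphaScreen read.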
JMJD2A Tudor: JMJD2A Tudor domain (human) inhibition; AlphaScreen JMJD2A-Tudor / H3K4me3 peptide binding; 390,000 tested, 4.4% active; O75164; Potency, µM (doses to about 114 µM), for the others: at the highest dose activity change, negative = inhibition, actives largely listed as inhibitors; AID 504339; further: potency means the concentration at half of the fitted maximal effect; on the % scale 0 is the no-effect control and ±100 the full control effect; nearly all actives have a fitted effect of over 50% in size
* marks the source's active call; other numbers are inactive results; ! = a repeat was not active; [ ] = another dose, or the depositor's remark. Shown are actives, neighbours in structure and some others; about 11% of the full set was active somewhere. Unless noted, the call rests on the fitted dose curve; in most records, active means well fitted inhibition curve with a large enough effect; inconclusive means small, poorly fitted or top-dose-only effect; inactive means no such curve, though single readings can be large or run the other way.

Screening c1ccc(-c2nc(NCC3CCCO3)c3oc4ccccc4c3n2)cc1 (stereo not given) returned HP1b binding inh 44%, BAZ2B inh -9%, G9a inh 45µM* and JMJD2A Tudor -14%.
`CCOc1cccc(/C=N/NC(=S)Nc2ccccc2[N+](=O)[O-])c1O` gave HP1b binding inh 9%, BAZ2B inh 11µM*, L3MBTL1 block inconclusive, PI5P4Ka inh -21, G9a inh 3% and JMJD2A Tudor inconclusive.
Screening COc1ccc([N+](=O)[O-])cc1C(=O)C(=O)c1ccccc1 returned HP1b binding inh 18%, BAZ2B inh -6%, L3MBTL1 block -3%, PI5P4Ka inh 9 and JMJD2A Tudor -29%.
Screening Cc1ccn2c(Nc3ccc4c(c3)OCO4)c(-c3ccccn3)nc2c1 returned HP1b binding inh 50µM*, BAZ2B inh 13µM*, L3MBTL1 block 8.9µM*, PI5P4Ka inh -3, G9a inh inconclusive and JMJD2A Tudor 13µM*.
`COc1ccc(CNC(=O)Cc2csc3nc(-c4ccc(F)cc4)cn23)cc1` gave HP1b binding inh 27%[57 µM], BAZ2B inh 4%, G9a inh 6%[59 µM] and JMJD2A Tudor -6%.
CCNc1nc(NCC)n2c(SCc3ccc(F)cc3)nnc2n1 was read as HP1b binding inh 4%, BAZ2B inh 8%, L3MBTL1 block -2%[11.4 µM], PI5P4Ka inh -1, G9a inh 10µM* and JMJD2A Tudor -14%.
Screening COc1ccccc1Nc1nc(C)cs1 returned HP1b binding inh -21%, BAZ2B inh 79µM*!, L3MBTL1 block 4%, PI5P4Ka inh -16, G9a inh 3%[2.33 µM] and JMJD2A Tudor -15%.
For Cc1c(Nc2ncccc2C(=O)O)cccc1C(F)(F)F the results were HP1b binding inh 26%, BAZ2B inh 11%, L3MBTL1 block 5%, PI5P4Ka inh -2, G9a inh 1%[59 µM] and JMJD2A Tudor -1%.
O=C(O)c1ccc(-c2ccccc2)[nH]c1=O was read as HP1b binding inh 5%, BAZ2B inh -33%, PI5P4Ka inh inconclusive, G9a inh 56µM* and JMJD2A Tudor -17%[11.4 µM].
`CCc1ccc(NC(=O)c2nn(-c3ccc(OC)cc3)c(=O)c3c2c2ccccc2n3C)cc1` gave HP1b binding inh 17%, G9a inh -4%[59 µM] and JMJD2A Tudor -12%.
`CCOC(=O)N1CCN(S(=O)(=O)c2ccc(C(=O)N(CCN(CC)CC)c3nc4c(C)cccc4s3)cc2)CC1` gave HP1b binding inh -11%, BAZ2B inh inconclusive, PI5P4Ka inh 0, G9a inh 50µM* and JMJD2A Tudor inconclusive.
Cc1c(C(=O)O)cccc1-n1c(C)cc(/C=N/Nc2ccc([N+](=O)[O-])cn2)c1C was read as HP1b binding inh -29%, BAZ2B inh 45µM*, L3MBTL1 block -10%, PI5P4Ka inh inconclusive, G9a inh 45µM* and JMJD2A Tudor -2%[11.4 µM].
`CCOC(=O)c1c(N)sc2c1CCS(=O)(=O)C2` gave HP1b binding inh inconclusive, BAZ2B inh -4%, L3MBTL1 block -2%, PI5P4Ka inh -14, G9a inh 8.9µM* and JMJD2A Tudor inconclusive.
For COc1ccc(CNC(=O)CSc2nc(-c3ccc(OC)c(OC)c3)cc(C(F)(F)F)n2)cc1 the results were HP1b binding inh 39%, BAZ2B inh inconclusive, G9a inh -33%[59 µM] and JMJD2A Tudor -7%.
For CCCn1nc(C(=O)OCC(=O)Nc2ncc(Cl)c(C)c2Cl)c2ccccc2c1=O the results were HP1b binding inh -1%, BAZ2B inh -17%, L3MBTL1 block 0%, PI5P4Ka inh -6, G9a inh inconclusive and JMJD2A Tudor -14%.
COc1cc(/C=C(/C#N)C(=O)NCc2ccccc2)cc(OC)c1OC was read as HP1b binding inh 52%, BAZ2B inh -2%, L3MBTL1 block 10%, PI5P4Ka inh 0 and JMJD2A Tudor -3%.
For CCn1c(CC2C(=O)N(C)c3ccccc32)nc2ccccc2c1=O (stereo not given) the results were HP1b binding inh 4%, BAZ2B inh -1%, G9a inh -31%[59 µM] and JMJD2A Tudor -14%.
For Cc1ccc(NC(=O)CN(C)CC(=O)Nc2ccc(N3CCOCC3)cc2)cc1F the results were HP1b binding inh inconclusive, BAZ2B inh 18µM*, L3MBTL1 block -3%, PI5P4Ka inh 2, G9a inh -143%[59 µM] and JMJD2A Tudor 7.9µM*.
For CC1CCN(C(c2ccc(N(C)C)cc2)c2nnnn2Cc2ccccc2)CC1 (stereo not given) the results were HP1b binding inh inconclusive, BAZ2B inh 18µM*, L3MBTL1 block -4%, PI5P4Ka inh 2, G9a inh 16µM* and JMJD2A Tudor 50µM*.
Screening CCOC(=O)c1ccc(NC(=O)CCn2c(=O)c3cccn3c3cccnc32)cc1 returned HP1b binding inh 42%, BAZ2B inh -14%, G9a inh -27%[59 µM] and JMJD2A Tudor -2%.
For COc1cc(C(=O)C(=O)c2cc(OC)c(O)c(OC)c2)cc(OC)c1O the results were HP1b binding inh 34%, BAZ2B inh -30%, L3MBTL1 block -15%, PI5P4Ka inh -3, G9a inh 45µM* and JMJD2A Tudor -14%.
COc1ccc(-c2csc(NC(=O)CSc3n[nH]c(N)n3)n2)cc1 was read as HP1b binding inh 79µM*, BAZ2B inh -8%, L3MBTL1 block inconclusive, PI5P4Ka inh -9, G9a inh 8.9µM* and JMJD2A Tudor 10µM*.
For CCN(CC)C(=O)Cn1cc(S(=O)(=O)CC(=O)Nc2ccc3c(c2)OCCO3)c2ccccc21 the results were HP1b binding inh 40%, PI5P4Ka inh -1, G9a inh 56µM* and JMJD2A Tudor 4%.
COc1cc(/C=C(/C#N)C(=O)NC(C)c2ccccc2)cc(OC)c1O (stereo not given) was read as HP1b binding inh -16%, BAZ2B inh inconclusive, PI5P4Ka inh -2, G9a inh 14µM* and JMJD2A Tudor -24%.
Screening COc1cc(NC(=O)CN2CCCN(Cc3cccc(F)c3)S2(=O)=O)cc(OC)c1 returned HP1b binding inh 52%, BAZ2B inh 0%, G9a inh 0%[59 µM] and JMJD2A Tudor -16%.
For COc1ccc(C2=C(Nc3ccc(Br)c(C)c3)c3ccccc3C2=O)cc1 the results were HP1b binding inh inconclusive, BAZ2B inh inconclusive, G9a inh 2.8µM* and JMJD2A Tudor inconclusive.
CC1(C)CCC[C@@](C)([C@H]2CC[C@]3(C)[C@@H]2[C@H](O)C[C@@H]2[C@@]4(C)CC[C@H](O)C(C)(C)[C@@H]4[C@@H](O)C[C@]23C)O1 was read as G9a inh 15%[59 µM].
`CCn1c(=S)[nH]c2cc(Cl)ccc21` gave HP1b binding inh 47%, BAZ2B inh -8%, PI5P4Ka inh -4 and JMJD2A Tudor -13%.
CCOC(=O)Cc1csc(NC(=O)c2csc3c2CCCC3)n1 was read as HP1b binding inh 13%, BAZ2B inh 1%, L3MBTL1 block -3%, G9a inh 35µM* and JMJD2A Tudor 1%.
